Experimental data published in PubChem BioAssay AID1159583 (ICCB-Longwood Screening Facility, Harvard Medical School, 2016).
“And” between values parts separate entries of the source, which are not always exact repeats. Equal entries are not always repeated. In all, about 300,000 compounds went through this assay and about 310 (0.1%) were called active. No stated cut-off is given here; in the data, active means fluorescence inhibition mostly above about 23% (no sharp cut-off); inactive means mostly below about 17%. The entries come from a sample that favours actives as a whole.

Assay: hypoxia reporter signal reduction in M. tuberculosis – fluorescence, absorbance growth readout, primary screen (AID 1159583)
Details: M. tuberculosis hypoxia-regulated fluorescent reporter, stronger effect = higher value, concentration not given here; growth inhibition: measured here: M. tuberculosis growth (absorbance)
For `O=C1N=C(N2CCOCC2)S/C1=C\C=C/c1ccccc1`, the fluorescence inhibition was 16.7% (inactive) and the growth inhibition was 6.03%. In the case of `C#CCOCCOCCOCCNc1nc(N2CCN(C(=O)C(CCC(=O)O)n3cc(C(N)Cc4ccc(O)cc4)nn3)CC2)nc(N2CCN(C(=O)C(C(C)CC)n3cc(C(N)CO)nn3)CC2)n1` (stereo unspecified), the fluorescence inhibition is reported as 8.78% (inactive) and the growth inhibition is reported as 6.78%. For `CCOc1ccc(-c2nnc3ccc(SC)nn23)cc1`, the fluorescence inhibition was 4.55% (inactive) and the growth inhibition was 1.4%. For `C/C(C=NNC(=O)c1ccncc1)=C\c1ccccc1`, the fluorescence inhibition was 16.5% (inactive) and the growth inhibition was 7.43%. With `Cc1ccsc1/C=C1\SC(N2CCOCC2)=NC1=O` the fluorescence inhibition was 59.8% (active) and the growth inhibition was 35.7%. In the case of `COc1cccc(CNC(=O)COC(=O)CN2C(=O)NC3(CCCCC3C)C2=O)c1` (stereo unspecified), the fluorescence inhibition is reported as -6.03% (inactive) and the growth inhibition is reported as 2.37%. For `COc1ccc(C2CC=C(C(=O)O)C(c3ccccc3F)N2S(=O)(=O)c2ccc(C)cc2)cc1OC` (stereo unspecified), the fluorescence inhibition was 19.4% (inactive) and the growth inhibition was 4.47%. For `CC#CCN1c2ccccc2[C@]23CC(C(=O)OC)N(C(C)=O)C2=NC(C(=O)OC)=C(C(=O)OC)C13` (stereo partly specified), the fluorescence inhibition was 21.5% (inactive) and the growth inhibition was 5.39%. With `C=C1CCN(C(C(=O)NCc2ccc(OC)cc2)C(C)C)S(=O)(=O)c2ccccc21` (stereo unspecified) the fluorescence inhibition was 1.86% (inactive) and the growth inhibition was 4.01%. `Cc1cc(C=NNC(N)=S)c(C)n1-c1ccc(Cl)cc1` gave a fluorescence inhibition of 79.4%. In the case of `CCCCN=C1NC(=Cc2ccco2)C(=O)N1c1ccccc1`, the fluorescence inhibition is reported as 8.24% (inactive) and the growth inhibition is reported as 10.9%. With `CC(C)(C)NS(=O)(=O)c1ccc(NC(=O)NC2CCCCC2)cc1` the fluorescence inhibition was 3.29% (inactive) and the growth inhibition was 2.76%. For `Cc1cc(C(=O)NN=Cc2ccc(-c3ccc([N+](=O)[O-])cc3C)o2)n[nH]1`, the fluorescence inhibition was 5.18% (inactive) and the growth inhibition was 1.96%. For `COc1ccc(C=NNc2nc3ccccc3[nH]2)c(OC)c1OC`, the fluorescence inhibition was 1.22% (inactive) and the growth inhibition was -0.982%. With `O=[N+]([O-])c1ccccc1NN=Cc1cccc(O)c1O` the fluorescence inhibition was 9.33% (inactive) and the growth inhibition was 0.684%. For `COc1cccc(C=NNC(=O)CSCC(=O)Nc2ccccc2)c1O`, the fluorescence inhibition was 0.94% (inactive) and the growth inhibition was 11.7%. For `CN1CCSC1=CC=C1C(=O)N(C)C(=S)N1C`, the fluorescence inhibition was 41.3% (active) and the growth inhibition was 10.5%. For `Cc1ccc(C=NNC(=O)Nc2ccccc2)o1`, the fluorescence inhibition was 14.8% (inactive) and the growth inhibition was 5.33%. For `COc1cccc(C(=O)NN=C(c2ccccc2)c2ccccn2)c1`, the fluorescence inhibition was 5% (inactive) and the growth inhibition was 11%. With `COc1ccc(N(CC(=O)NN=C(C)c2cccs2)S(=O)(=O)c2ccccc2)cc1Cl` the fluorescence inhibition was -6% (inactive) and the growth inhibition was -2.78%. In the case of `CN1CC2C3C(=O)N(C)C(=O)C3[C@](C)(C1=O)N2C(=O)c1ccc(Cl)c(Cl)c1` (stereo partly specified), the fluorescence inhibition is reported as 18.2% (inactive) and the growth inhibition is reported as 5.39%. In the case of `O=C(CNC(=O)c1ccc2c(c1)OCCO2)NN=Cc1ccc(Cl)cc1`, the fluorescence inhibition is reported as -0.656% (inactive) and the growth inhibition is reported as 8.25%. In the case of `COc1ccc(C2CC(=O)C=C(c3ccc(Cl)cc3C)C2)cc1` (stereo unspecified), the fluorescence inhibition is reported as 14.8% (inactive) and the growth inhibition is reported as 2.62%. For `CCCCN1C(N)=NCC1CCCCN` (stereo unspecified), the fluorescence inhibition was 3.89% (inactive) and the growth inhibition was 4.01%. In the case of `COc1ccc(C(N)=NOC(=O)c2cccc([N+](=O)[O-])c2)cc1`, the fluorescence inhibition is reported as 2.69% (inactive) and the growth inhibition is reported as 7.49%. With `COCc1c(Br)c(C)nc(OCC(=O)NN=Cc2ccc(C)o2)c1C#N` the fluorescence inhibition was 18.1% (inactive) and the growth inhibition was 8.53%. In the case of `CC(C)CCn1c(=O)c(C(=O)NN=Cc2cccc(F)c2)c(O)c2ccccc21`, the fluorescence inhibition is reported as 5.09% (inactive) and the growth inhibition is reported as 2.73%. With `COc1cc(C=NNC(=O)C(=O)NCc2cccnc2)cc(OC)c1OC` the fluorescence inhibition was 11.1% (inactive) and the growth inhibition was 2.3%. In the case of `O=C(O)c1cccc2c1-c1ccccc1C2=NNc1ccccc1`, the fluorescence inhibition is reported as 1.02% (inactive) and the growth inhibition is reported as -10.1%. With `CC(C)C(=NNC(=O)Nc1ccccc1)c1ccccc1` the fluorescence inhibition was 3.82% (inactive) and the growth inhibition was 6.86%. For `CC(C)C(NC(=O)c1ccccc1)C(=O)OCC(=O)N1CCCc2ccccc21` (stereo unspecified), the fluorescence inhibition was 6.63% (inactive) and the growth inhibition was 6.94%. With `Oc1ccccc1C=NNc1cccc2cccnc12` the fluorescence inhibition was 2.03% (inactive) and the growth inhibition was 5%. In the case of `CC(=NNC(=S)Nc1ccccc1)c1ccc2c(c1)OCO2`, the fluorescence inhibition is reported as 4.36% (inactive) and the growth inhibition is reported as -7.15%. With `O=C1CC2c3c(cccc3CN1Cc1ccc(F)cc1)CC(O)C2O` (stereo unspecified) the fluorescence inhibition was 13.8% (inactive) and the growth inhibition was 7.24%. For `C=CCn1c(SCC(=O)NC(=O)Cc2ccccc2)nc2ccccc2c1=O`, the fluorescence inhibition was 23.4% (active) and the growth inhibition was 56.9%. With `O=C1CCCC1=c1sc(=Cc2cccnc2)c(=O)n1-c1ccccc1` the fluorescence inhibition was 9.8% (inactive) and the growth inhibition was 5.53%. In the case of `O=C(C1=CC(c2csc3ccccc23)CC(OCc2ccc(CO)cc2)O1)N1CCCCCCC1` (stereo unspecified), the fluorescence inhibition is reported as 5.62% (inactive) and the growth inhibition is reported as 15.1%. With `CCOc1cc(C=NNC(=O)CSc2nnc(C)s2)ccc1OCc1ccccc1Cl` the fluorescence inhibition was -1.48% (inactive) and the growth inhibition was -4.08%. For `COC(=O)C1=C(c2ccc(OC(F)(F)F)cc2)CC2CCC1N2C(=O)NCCOc1ccc(OC)cc1` (stereo unspecified), the fluorescence inhibition was 0.962% (inactive) and the growth inhibition was 6.26%. With `Cc1cccc(C=NNC(=O)CN2CCCCCCC2)c1` the fluorescence inhibition was 2.65% (inactive) and the growth inhibition was 8.69%. For `O=C(CN1CCN(Cc2ccc(Cl)cc2)CC1)NN=Cc1cccs1`, the fluorescence inhibition was 6.55% (inactive) and the growth inhibition was -3.12%. For `COc1ccccc1C=NNC(=O)CCn1cnc2ccccc21`, the fluorescence inhibition was 4.69% (inactive) and the growth inhibition was -0.174%. For `COc1cc(C=NNC(=O)Cc2c[nH]c3ccccc23)cc(OC)c1OC`, the fluorescence inhibition was 1.09% (inactive) and the growth inhibition was 3.89%. In the case of `CC(=NNC(=O)OC(C)(C)C)c1ccc(-n2ccnc2)cc1`, the fluorescence inhibition is reported as 11.1% (inactive) and the growth inhibition is reported as 15.9%. In the case of `Cc1cccc(C(=O)NN=C2SCC(=O)N2Cc2ccccc2)c1`, the fluorescence inhibition is reported as -0.985% (inactive) and the growth inhibition is reported as -2.16%. For `O=C(NN=Cc1ccncc1)c1cc2c(ccc3ccccc32)o1`, the fluorescence inhibition was -1.63% (inactive) and the growth inhibition was 10.4%. In the case of `CN1C(=O)C(=NOC(=O)c2ccccc2Cl)c2ccccc21`, the fluorescence inhibition is reported as 12.3% (inactive) and the growth inhibition is reported as 3.63%. In the case of `COc1ccc(NC(=O)COC(=O)CON=C(C)c2ccc3c(c2)OCO3)cc1S(N)(=O)=O`, the fluorescence inhibition is reported as -7.57% (inactive) and the growth inhibition is reported as -2.6%. For `Cc1ccc(C(=O)ON=Cc2ccc3c(c2)OCO3)cc1`, the fluorescence inhibition was 2.14% (inactive) and the growth inhibition was 12.4%. `Cc1cc(C)cc(NC(=O)NC2CCCCCCC2)c1` gave a fluorescence inhibition of 95.8%. With `N#CC(=Cc1ccc(O)c(O)c1)C(=O)c1ccc(O)c(O)c1` the fluorescence inhibition was -0.458% (inactive) and the growth inhibition was -7.09%. For `O=C(NN=Cc1cccc2nccnc12)c1ccncc1`, the fluorescence inhibition was 93.3%. With `C=C1CCN(C(C)C(=O)NCc2ccc(OC)cc2)S(=O)(=O)c2ccccc21` (stereo unspecified) the fluorescence inhibition was 19.8% (inactive) and the growth inhibition was 12.8%. With `CN1C(=O)/C(=C/C=C2\SCCN2C)OC1=S` the fluorescence inhibition was -23.3% (inactive) and the growth inhibition was 5.47%. For `CC(=NNC(=O)c1csc(C)c1C)c1ccco1`, the fluorescence inhibition was 12.3% (inactive) and the growth inhibition was 18.1%. With `Cc1cc(SCC(=O)NN=Cc2ccccc2C(=O)O)c(C)cc1Br` the fluorescence inhibition was 0.764% (inactive) and the growth inhibition was -1.84%. For `CCN1C(=O)C(CC(=O)Nc2ccccc2)SC1=Nc1ccccn1` (stereo unspecified), the fluorescence inhibition was 0.176% (inactive) and the growth inhibition was 4.92%. In the case of `O=C(Cc1n[nH]c(=O)[nH]c1=O)NN=CCCc1ccccc1`, the fluorescence inhibition is reported as 11.1% (inactive) and the growth inhibition is reported as 4.96%. In the case of `COc1ccccc1C=NNC(=O)c1ccc2c(c1)OCO2`, the fluorescence inhibition is reported as 14.7% (inactive) and the growth inhibition is reported as 5.14%. For `CCOC(=O)C1C2COc3ccc(OC)cc3C2N2C(=O)c3cc(OC)ccc3NC(=O)[C@@]12C` (stereo partly specified), the fluorescence inhibition was -0.571% (inactive) and the growth inhibition was -0.925%. In the case of `COCCCNC(=S)NN=Cc1ccc(N(C)C)cc1`, the fluorescence inhibition is reported as 11.6% (inactive) and the growth inhibition is reported as 2.41%. With `CSc1nsc(NN=Cc2ccccc2)c1C#N` the fluorescence inhibition was 1.35% (inactive) and the growth inhibition was 9.85%. In the case of `COCCCN1C(=O)C(=O)C(=C(O)c2ccc(C)cc2)C1c1ccccc1` (stereo unspecified), the fluorescence inhibition is reported as -3.99% (inactive) and the growth inhibition is reported as -0.925%. For `Cc1ccccc1CN1C(Cc2ccccc2)COCCS1(=O)=O` (stereo unspecified), the fluorescence inhibition was 6.62% (inactive) and the growth inhibition was 4.01%. For `CCc1ccc(/C=C2\SC(N3CCOCC3)=NC2=O)cc1`, the fluorescence inhibition was -2.06% (inactive) and the growth inhibition was 6.4%. With `CC(=O)C=C(C)NC(Cc1c[nH]c2ccccc12)C(=O)O` (stereo unspecified) the fluorescence inhibition was -7.06% (inactive) and the growth inhibition was -3.51%. With `C=CCn1c(SCc2ccc(C(=O)NCCO)cc2)nc2ccccc2c1=O` the fluorescence inhibition was 9.54% (inactive) and the growth inhibition was 8.96%. In the case of `CC(=NNC(=O)c1ccc(CSc2nncn2C)cc1)c1ccc(Cl)cc1`, the fluorescence inhibition is reported as -0.114% (inactive) and the growth inhibition is reported as 4.72%. With `CCN(CC)S(=O)(=O)c1ccc(NN=Cc2ccc(OC)c(OC)c2OC)nc1` the fluorescence inhibition was 6.7% (inactive) and the growth inhibition was 6.24%. For `CCN(CC)CCOc1ccc2c(c1)C(=NNC(=O)c1ccccn1)c1cc(OCCN(CC)CC)ccc1-2`, the fluorescence inhibition was 46.2% (active) and the growth inhibition was 20.2%. With `CC(NCCN1CCOCC1)=C(C#N)C(N)=O` the fluorescence inhibition was 7.39% (inactive) and the growth inhibition was 4.01%. In the case of `CC(=NNC(=O)c1c(C)nc2ccccn12)c1ccc(C(C)(C)C)cc1`, the fluorescence inhibition is reported as -2.47% (inactive) and the growth inhibition is reported as 18.1%. With `Cc1ccc(NCC(=O)NN=Cc2ccc([N+](=O)[O-])o2)cc1` the fluorescence inhibition was -3.3% (inactive) and the growth inhibition was 3.65%. In the case of `C=CCNC(=S)N=c1sccn1C`, the fluorescence inhibition is reported as 6.54% (inactive) and the growth inhibition is reported as -7.89%. For `Cc1ccc(C2C3C(=O)N(C)C(=O)C3[C@]3(C)C(=O)N(CC4CC4)CC(=O)N23)o1` (stereo partly specified), the fluorescence inhibition was 3.26% (inactive) and the growth inhibition was -2.47%. For `CN1CCN(C(=O)C2=CC(c3ccccc3)CC(OCc3ccc(CO)cc3)O2)CC1` (stereo unspecified), the fluorescence inhibition was 10.4% (inactive) and -0.342% (inactive) and the growth inhibition was 12.8% and -5.24%. In the case of `COc1ccc(OC)c(C=NNC(=O)c2[nH]ncc2Br)c1`, the fluorescence inhibition is reported as 17.8% (inactive) and the growth inhibition is reported as 3.99%. In the case of `CCOC(=O)C(=Cc1ccc(C)cc1)NC(=O)c1ccccc1`, the fluorescence inhibition is reported as 1.97% (inactive) and the growth inhibition is reported as 2.94%. In the case of `CC(=NNC(=O)c1cc(-c2cccc([N+](=O)[O-])c2)n[nH]1)c1ccc(F)cc1`, the fluorescence inhibition is reported as 14.8% (inactive) and the growth inhibition is reported as -5.45%. With `O=[N+]([O-])c1ccc(Cl)cc1NN=Cc1ccncc1` the fluorescence inhibition was 6.88% (inactive) and the growth inhibition was -1.48%. For `COc1ccc(C(=O)NN=Cc2ccc(OC(=O)c3cccc4ccccc34)c([N+](=O)[O-])c2)cc1`, the fluorescence inhibition was 8.45% (inactive) and the growth inhibition was 6.08%. For `Oc1ccc(C=NNC(=S)Nc2cccnc2)c(O)c1O`, the fluorescence inhibition was 19% (inactive) and the growth inhibition was 3.53%.
